Laboratory results: PubChem BioAssay AID492947 (National Center for Advancing Translational Sciences (NCATS), 2010)
Hit rate of the full screen: of about 330,000 compounds, about 80 (0.02%) were called active. The call rests on the fitted dose curve; in most records, active means well fitted activation curve with a large enough effect; inconclusive means small, poorly fitted or top-dose-only effect; inactive means flat fitted curve, though single readings scatter. For the sample, actives were picked, then their nearest neighbours and some compounds at random.

Target: Beta-2 adrenergic receptor (Homo sapiens) (UniProt P07550)
Assay: qHTS assay of beta-arrestin-biased ligands of beta2-adrenergic receptor;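 further: 0% = DMSO controls and full agonism = EC100 isoproterenol or metaproterenol; nearly all actives have a fitted effect of over 65% in size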
Settings: beta-arrestin recruitment to beta2AR, cell-based reporter; series mostly up to 46.1 µM; activation: at the top concentration
Description: NIH Molecular Libraries Probe Production Network [MLPCN]
NIH Chemical Genomics Center [NCGC]
PI: Bryan Roth and Bob Lefkowitz
The concept of biased agonism is an emerging concept of molecular pharmacology which proposes that seven transmembrane receptors (7TMRs) or G protein-coupled receptors (GPCRs), exist in multiple signaling conformations and complexes and that ligands (either agonists or antagonists) can induce signaling biased responses for distinct signal transduction cascades.
Furthermore, accumulating evidence over the last decade has drawn attention to a novel function of beta-arrestins as signal transducers that scaffold various signaling molecules upon activation of 7TMRs. […] This beta-arrestin-biased signaling presumably leads to distinct physiological outcomes from those by G protein activation.
Additionally, the active receptor conformations which […] on this beta-arrestin signaling are likely different from those activating G protein signaling
The goal of this screening project will be to discover and optimize novel beta-arrestin-biased ligands for beta2-AR signaling. A luminescent cell-based assay for beta2-AR-mediated agonism, known as the Tango assay, has been validated in which ligand binding of a recombinant beta2-AR and subsequent recruitment of a recombinant beta-arrestin lead to the release of the transcriptional activator tTA, which upregulates transcription of a tTA-responsive luciferase gene. […] Compounds were screened as a concentration-titration series that ranged from 46 microM to 0.6 nM.
NCGC Assay Protocol Summary:
Tango cells were dispensed into white, solid, tissue-culture-treated 1536-well plates at 1500 cells/well in DMEM, containing 1% fetal bovine serum (FBS). Then, 23 nL of compounds or DMSO were delivered to each well using a pin tool. Plates were incubated at 37 degrees C, 5% CO2 for 18 hr. Then 2.5 uL luminescent substrate mix (in-house prepared: 150 mM Tris-Cl, pH 7.6, 3 mM MgCl2, 1% Triton X-100, 5 mM DTT, 0.5 mM CoA, 0.15 mM ATP, 0.44 mM D-luciferin, final concentrations) was added to each well. Plates were then incubated for 15 minutes at room temperature, and subsequently measured on a ViewLux plate reader for luminescent signal using a clear filter with a 10 second exposure and 2x binning. The %Activity was determined from the corrected luminescence values.
Concentration-response curves were fitted to the signals arising from the resulting luminescence. The concentration-effect curves were then classified based on curve quality (r2), response magnitude and degree of measured activity, and compounds were subsequently categorized based on their curve class.
Keywords: biased agonism, beta2-AR, beta-arrestin, GPCR, 7TMR, Tango, luminescence, MLSMR, MLPCN, NIH Roadmap, qHTS, NCGC

Sequence of Beta-2 adrenergic receptor (Homo sapiens) (P07550 whole entry, looked up): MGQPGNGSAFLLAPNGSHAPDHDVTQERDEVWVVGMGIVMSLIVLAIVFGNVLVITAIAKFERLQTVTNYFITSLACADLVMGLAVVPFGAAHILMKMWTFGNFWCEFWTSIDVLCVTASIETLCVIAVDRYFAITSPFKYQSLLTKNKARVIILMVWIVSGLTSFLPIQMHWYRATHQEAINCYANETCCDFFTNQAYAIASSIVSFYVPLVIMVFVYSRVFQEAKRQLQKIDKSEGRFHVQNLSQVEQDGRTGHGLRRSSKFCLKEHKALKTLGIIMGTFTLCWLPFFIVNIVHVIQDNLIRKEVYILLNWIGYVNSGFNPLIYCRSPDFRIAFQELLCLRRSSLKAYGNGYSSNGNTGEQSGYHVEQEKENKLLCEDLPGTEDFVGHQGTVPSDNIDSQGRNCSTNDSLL

activation, inactive:
Cn1cc(CCC(=O)NC2CC2)c2ccccc21 -0.249%
COC(=O)c1cccc(NC(=O)CN2CCC(NC(=O)c3cc(OC)c(OC)c(OC)c3)CC2)c1 -0.217%
CCC1SC(CC)C(=O)N(CC(=O)NC2CCCCC2)C1=O (stereo not drawn) 0.0877%
CC1CCCCC1NC(=O)c1cc(=O)[nH]c2ccccc12 (stereo not drawn) 0.184%
CC1CCC(C(C)C)C(=O)/C1=C\c1ccc(NC(=O)CCC(=O)O)cc1 (stereo not drawn) -0.303%
CC(OC(=O)CNS(=O)(=O)/C=C/c1ccccc1)C(=O)Nc1ccc(S(=O)(=O)N2CCCC2)cc1 (stereo not drawn) -0.924%
O=C(CCNC(=O)c1ccccc1Cl)NN=Cc1ccco1 -1.11%
O=C(COc1ccccc1Cl)Nc1ccc(C(=O)c2ccc(C(=O)O)cc2)cc1 -0.148%
Cc1ccccc1N1CCN(C2CCCN(C(=O)c3cn4c(C)cccc4n3)C2)CC1 (stereo not drawn) 0.177%
COc1nc(N=C(N)N)nc2c(C)cccc12 -0.842%
O=C(Oc1ccc(Br)cc1C(=S)N1CCOCC1)c1cccc([N+](=O)[O-])c1 0.418%
Cc1ccc(C2(C)NC(=O)N(CC(=O)N3CC(=O)Nc4ccccc43)C2=O)cc1 (stereo not drawn) -0.447%
COc1ccc(C(C)=O)cc1CN1C(=O)NC2(CCCCC2C)C1=O (stereo not drawn) -0.794%
C=C1CCN([C@H](C(=O)NCc2cc(OC)c(OC)c(OC)c2)C(C)C)S(=O)(=O)c2ccccc21 0.37%
CC(=O)Nc1ccc(S(=O)(=O)Nc2ccc(-c3ccc4nnc(C)n4n3)cc2)cc1 -0.447%
C/C(=N\NC(=O)c1cc2c(s1)CCC(C)C2)c1cccnc1 (stereo not drawn) -0.278%
CCOC(=O)c1c(-c2cccc(N)c2)cn2ccccc12 -0.239%
CCCOc1ccc(-c2c(C(=O)N/N=C/c3ccco3)nnn2-c2nonc2N)cc1 -0.534%
O=C(CN(Cc1ccccc1)C(=O)c1ccc2c(c1)OCCO2)NCc1ccc2c(c1)OCO2 -0.348%
Cc1ccc(S(=O)(=O)N2CCN(C(=O)CCC(=O)NC3CCCc4ccccc43)CC2)cc1 (stereo not drawn) -0.327%
CSc1nnc(C2CCCN(CC(=O)Nc3ccccc3N3CCOCC3)C2)n1C(C)C (stereo not drawn) 0.413%
Cc1nc2ccc(NC(=O)C3CCCCC3)cc2s1 -0.228%
Cc1cccc(N(C(=O)Cn2nnc(-c3ccc(C)o3)n2)C(C(=O)NC2CCCC2)c2ccncc2)c1 (stereo not drawn) -1.02%
Nc1ccc(Nc2cc(O)c3ncccc3c2)cc1 -0.411%
COc1ccc(S(=O)(=O)N(C)CC(=O)N2CCCC2)cc1Cl -0.204%
CC(=O)n1c(C=Nc2ccccc2)c(O)c2ccccc21 0.129%
CCO[C@H]1OC(C(=O)N2CCCCCCC2)=C[C@@H](c2ccc(C(F)(F)F)cc2)[C@@H]1CCCO -0.332%
O=C(COC(=O)Cc1ccc(Br)cc1)Nc1ccc(N2CCOCC2)cc1 0.283%
COC(=O)CN1C(=O)C(C)(C)Oc2ccc(C(=O)Nc3cccc(OC)c3)cc21 0.44%
CN(c1cccc(NC(=O)c2ccc(CN3CCc4ccccc4C3)cc2)c1)S(C)(=O)=O -0.688%
C/C=C/C(=O)Nc1nnc(C(C)C)s1 0.101%
COc1ccc2c(-c3ccccc3)cc(SCC(=O)N(C)C3CCS(=O)(=O)C3)nc2c1 (stereo not drawn) -1.89%
Cc1ccc(S(=O)(=O)N(C)CC(=O)NCCc2c[nH]c3ccccc23)cc1 -0.865%
